Results filed as inconclusive are left out. Active and inactive are the calls of the source. Unless noted, the call rests on the fitted dose curve; in most records, active means well fitted curve in either direction with a large enough effect (not every such curve was filed as active); inconclusive means small, poorly fitted or top-dose-only effect, or another doubt; inactive means flat fitted curve, though single readings scatter.
Experiments:
[1] = AP1 Signaling Pathway (AID 357); details: ME-180 AP-1-bla reporter, EGF-induced, beta-lactamase ratio, 5 h; at 17.2 µM (top of the series) unless noted;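 further: ME-180 reporter cells stimulated with EGF at its EC50 level; on the % scale 0 is the no-effect control and ±100 the full control effect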
Outline: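 Cells are seeded overnight, exposed to compound titrations and an EC50 level of EGF for 5 hours at 37 °C, then loaded with CCF4 dye for 2.5 hours. Beta-lactamase activity under the AP-1 element is read as a blue/green ratio.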

[2] = NFAT Signaling Pathway (AID 444); details: Jurkat NFAT-bla M1, carbachol, beta-lactamase ratio, 5 h; at 17.2 µM (top of the series) unless noted;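 further: carbachol stimulus at about its EC50 of 1 µM final; on the % scale 0 is the no-effect control and ±100 the full control effect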
Outline: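 Read-out: CCF4 FRET ratio (460 nm/530 nm) after 1 h RT dye loading, used for %activity and AC50 from titration series. Cells: Jurkat NFAT-β-lactamase/M1 line, treated with compound plus 1 uM carbachol for 5 h, 37 °C.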

[3] = Stat Signaling Pathway (AID 446);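 further: ME-180 cervical cancer cells given 40 pM IL-6 alongside compound; SIE-controlled beta-lactamase reporter measured as 460/530 nm FRET emission ratio; on the % scale 0 is the no-effect control and ±100 the full control effect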
Outline: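 ME-180 SIE-bla cells; overnight plating; cpd + IL-6 40 pM, 5 h, 37 C; LiveBLAzer 2.5 h RT; 460/530 nm emission ratio. Normalized to 300 pM IL-6 and 125 nM JAK inhibitor controls.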

[4] = molecular target: Glucocorticoid receptor (Homo sapiens) (UniProt P04150); assay: GR-GFP Redistribution (AID 450;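 active means compounds whose dose series gives a full or clear partial fitted curve of increased nuclear translocation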; further: potency means the concentration at half of the fitted maximal effect); details: U2OS GR-GFP nuclear translocation, laser cytometry, 2 h
[5] = qHTS Assay for Identification of Small Molecule Agonists for Hypoxia Response Element Signaling Pathway (AID 914; active means well fitted activation curve with a large enough effect in the signal ratio, with a control signal flat, not every such curve was filed as active; the % refers to the signal ratio; further: % of control where 0% means no effect); details: ME-180 (cervical carcinoma) HRE-bla reporter, beta-lactamase ratio, CoCl2, 17 h; activation: active compounds read high
Outline: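 A beta-lactamase reporter under hypoxia response element control in ME-180 cells served as the system. Compound titrations plus EC50 CoCl2 ran 17 h at 37 degrees Celsius; AC50 values were fitted from %Activity.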

[6] = molecular target: Glucocorticoid receptor (Homo sapiens) (UniProt P04150); assay: GR-EFC Redistribution (AID 451; calls by dose curve; further: potency means the concentration at half of the fitted maximal effect); details: CHO-K1 GR-EFC translocation, beta-gal luminescence, 2 h
Outline: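 Translocation of GR-ED fusion to nuclear EA restores b-gal, read by luminescence after 1 h room-temperature detection. Engineered CHO-K1 biosensor cells, 1,000/well, exposed 2 h at 37 C to titrations up to 46 uM final.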

[7] = molecular target: Guanine nucleotide-binding protein G(i) subunit alpha-1 (Homo sapiens) (UniProt P63096); assay: qHTS Assay for Inhibitors of RGS12 GoLoco Motif Activity (Green Fluorophore) (AID 879; active means well fitted curve in the direction sought with a large enough effect; an effect the other way counts as inactive or inconclusive;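 further: 0% = labeled peptide with Gαi1 and full inhibition = labeled peptide alone without protein; negative values mean loss of peptide binding seen as reduced polarization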)
Outline: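 Fluorescence polarization assay: 50 nM Gαi1 with 10 nM FITC-labeled RGS12 GoLoco peptide in 10 mM Tris pH 7.5, 150 mM NaCl, 0.1 mM GDP, 0.05% NP40, 10 min at room temperature with compound.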

[8] = molecular target: Muscarinic acetylcholine receptor M1 (Rattus norvegicus) (UniProt P08482); assay: qHTS Assay for Antagonists of Acetylcholine Muscarinic M1 Receptor: Measurement of IP-One Response (AID 944; active means well fitted curve in the direction sought with a large enough effect; an effect the other way counts as inactive or inconclusive; further: nearly all actives have a fitted effect of over 75% in size)
Outline: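 Steps: plate transfected CHO-M1 cells overnight; add test compound, 10 min; add carbachol (200 nM, EC80) in stimulation buffer with LiCl; incubate 30 min; add labelled IP1 tracer and anti-IP1 antibody in lysis buffer; read HTRF after 10 min.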

[9] = molecular target: Pyruvate kinase (Leishmania mexicana) (UniProt Q27686); assay: qHTS Validation Assay for Inhibitors of Leishmania Mexicana Pyruvate Kinase (AID 945; active means well fitted curve in the direction sought with a large enough effect; an effect the other way counts as inactive or inconclusive;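 further: 0% = DMSO only neutral control wells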)
Outline: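 Compounds are tested as eight-point concentration series. Reactions contain 0.2 nM LmPYK E451W, 0.5 mM PEP, 0.1 mM ADP, 7 mM MgCl2 and 50 mM KCl at pH 7.2, run 1 h at room temperature, then read by PKLight luminescence.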

[10] = molecular target: Pyruvate kinase PKM (Homo sapiens) (UniProt P14618); assay: qHTS Assay for Activators of Human Muscle Pyruvate Kinase (AID 954; active means well fitted curve in the direction sought with a large enough effect, not every such curve was filed as active;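 further: 0% = uninhibited enzyme and -100% = no enzyme or full thiadiazolimine inhibition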)
Outline: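 Luminescence from a luciferase ATP-detection/stop reagent reported PKM2 activity. Reactions contained 0.1 nM purified human enzyme, 0.5 mM PEP, 0.1 mM ADP and 7 mM MgCl2 at pH 7.2, run 1 h at RT.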

[11] = molecular target: Alpha-galactosidase (Coffea arabica) (UniProt Q42656); assay: Counterscreen for Glucocerebrosidase Inhibitors: qHTS Assay for Coffee Bean alpha-Galactosidase at pH 4.5 (AID 957; active means well fitted curve in the direction sought with a large enough effect; an effect the other way counts as inactive or inconclusive;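 further: plate controls were enzyme alone for no effect and no enzyme for full effect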)
Outline: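 AC50 values derive from Hill-equation modeling of concentration-response data, normalized to no-enzyme and full-activity controls. The pH 4.5 citrate assay used 2 nM coffee bean enzyme and 80 uM fluorogenic substrate for 20 min.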

[12] = molecular target: alpha-glucosidase (Oryza sativa, rice) (UniProt Q653V4); assay: Counterscreen for Glucocerebrosidase Inhibitors: qHTS Assay for Rice alpha-Glucosidase at pH 5.0 (AID 997; active means well fitted curve in the direction sought with a large enough effect; an effect the other way counts as inactive or inconclusive;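 further: 0% = full activity with enzyme and -100% = basal without enzyme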)
Outline: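 Rice alpha-glucosidase (4 nM final) with 400 uM 4-methylumbelliferyl-alpha-D-glucopyranoside in citrate buffer pH 5.0, 20 min at room temperature, stopped at pH 10; fluorescence 365/440 nm, compounds 0.7 nM–77 uM, AC50 from Hill fits.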

[13] = molecular target: Alpha-galactosidase (Coffea arabica) (UniProt Q42656); assay: Counterscreen for Glucocerebrosidase Inhibitors: qHTS Assay for Coffee Bean alpha-Galactosidase at pH 5.9 (AID 998; active means well fitted curve in the direction sought with a large enough effect; an effect the other way counts as inactive or inconclusive;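 further: plate controls were uninhibited enzyme for no effect and no-enzyme basal signal for full effect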)
Outline: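 Compounds were titrated from 0.7 nM to 77 uM against green coffee bean alpha-galactosidase (2 nM) using 80 uM fluorogenic 4-methylumbelliferyl substrate. After 20 min at room temperature, reactions were stopped at pH 10 and read by fluorescence.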

[14] = molecular target: Mitogen-activated protein kinase 10 (Mus musculus) (UniProt Q61831); assay: JNK3 AlphaScreen Assay (AID 530);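 further: kinase came from lysate of stimulated human HepG2 cells; signal reports phosphorylation of biotinylated GST-cJun 1-79 at Ser73 with 10 µM ATP; on the % scale 0 is the no-effect control and ±100 the full control effect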
Outline: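 Room-temperature AlphaScreen kinase assay; pre-activated HepG2 lysate as JNK3 source, biotin-GST-cJun(1-79) substrate, 10 uM ATP, compound 15 min preincubation.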

[15] = molecular target: 3',5'-cyclic-AMP phosphodiesterase 4B (Homo sapiens) (UniProt Q07343); assay: qHTS Assay for Inhibitors of PDE-IV (AID 607; active means well fitted activation curve with a large enough effect in the main read-out, with a control signal flat, not every such curve was filed as active; further: % of control where 0% means no effect)
Outline: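 ACTOne HEK293 cells carry a modified cAMP-gated CNG channel and express endogenous PDE4; plated 1000 cells/well, compounds up to 22.9 uM final. Membrane-potential dye fluorescence (ex 535/em 590) was read; parental cells received 10 uM forskolin + 100 uM RO 20-1724.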

[16] = qHTS Assay for Identification of Small Molecule Agonists for Thrombopoietin (TPO) Signaling Pathway (AID 917; active means well fitted curve in the direction sought with a large enough effect; an effect the other way counts as inactive or inconclusive; further: on the % scale 0 is the no-effect control and ±100 the full control effect)
Outline: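 Reporter: GpIIb promoter–luciferase in murine Ba/F3 expressing human TPO receptor. Pre-starved of IL-3 overnight; compounds with 26 pM TPO, 24 hrs, 37 C/5% CO2; luminescence read.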

Chain of Glucocorticoid receptor (Homo sapiens) (P04150 whole entry, looked up, the tested form may be a part): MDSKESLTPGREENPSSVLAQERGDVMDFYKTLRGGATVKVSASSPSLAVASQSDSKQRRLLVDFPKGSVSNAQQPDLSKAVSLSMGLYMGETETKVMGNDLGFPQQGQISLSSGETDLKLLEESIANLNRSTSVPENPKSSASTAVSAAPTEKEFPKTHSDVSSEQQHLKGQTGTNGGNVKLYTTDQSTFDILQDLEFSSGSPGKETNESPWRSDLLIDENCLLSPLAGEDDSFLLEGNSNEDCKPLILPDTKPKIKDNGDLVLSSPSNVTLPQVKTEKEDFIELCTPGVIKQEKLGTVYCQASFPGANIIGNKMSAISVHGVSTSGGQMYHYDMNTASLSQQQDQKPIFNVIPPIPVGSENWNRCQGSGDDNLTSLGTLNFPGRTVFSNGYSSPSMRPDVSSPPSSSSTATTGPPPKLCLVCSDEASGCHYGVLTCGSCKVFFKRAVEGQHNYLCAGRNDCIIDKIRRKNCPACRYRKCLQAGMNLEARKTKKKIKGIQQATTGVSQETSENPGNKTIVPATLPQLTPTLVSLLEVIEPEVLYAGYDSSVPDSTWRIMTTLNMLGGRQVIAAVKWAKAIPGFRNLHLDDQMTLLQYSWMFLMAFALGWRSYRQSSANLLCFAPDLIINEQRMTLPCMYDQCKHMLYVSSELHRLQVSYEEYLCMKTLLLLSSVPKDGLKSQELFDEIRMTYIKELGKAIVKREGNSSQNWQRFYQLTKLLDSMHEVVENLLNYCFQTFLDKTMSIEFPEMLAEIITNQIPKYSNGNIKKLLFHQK
Chain of Alpha-galactosidase (Coffea arabica) (Q42656 whole entry, looked up): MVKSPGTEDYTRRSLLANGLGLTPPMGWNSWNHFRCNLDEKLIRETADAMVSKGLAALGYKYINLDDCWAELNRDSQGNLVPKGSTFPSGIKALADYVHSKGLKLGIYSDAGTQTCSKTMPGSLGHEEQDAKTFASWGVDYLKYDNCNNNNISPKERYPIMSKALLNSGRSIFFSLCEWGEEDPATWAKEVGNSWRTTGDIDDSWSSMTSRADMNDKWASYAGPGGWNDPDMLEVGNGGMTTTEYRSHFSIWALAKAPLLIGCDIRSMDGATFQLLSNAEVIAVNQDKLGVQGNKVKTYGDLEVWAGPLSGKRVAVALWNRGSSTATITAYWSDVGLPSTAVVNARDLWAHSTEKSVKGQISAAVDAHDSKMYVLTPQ
Chain of Guanine nucleotide-binding protein G(i) subunit alpha-1 (Homo sapiens) (P63096 whole entry, looked up): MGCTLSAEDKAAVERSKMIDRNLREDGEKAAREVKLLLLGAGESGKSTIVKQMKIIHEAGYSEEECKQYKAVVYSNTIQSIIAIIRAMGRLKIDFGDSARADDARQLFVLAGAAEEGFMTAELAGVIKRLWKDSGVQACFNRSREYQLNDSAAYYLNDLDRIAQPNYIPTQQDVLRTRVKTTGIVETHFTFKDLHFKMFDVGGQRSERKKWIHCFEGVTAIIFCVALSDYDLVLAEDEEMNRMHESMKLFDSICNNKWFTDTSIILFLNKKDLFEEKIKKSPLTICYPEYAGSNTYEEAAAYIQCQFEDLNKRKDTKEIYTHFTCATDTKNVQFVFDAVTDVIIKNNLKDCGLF
Chain of Pyruvate kinase PKM (Homo sapiens) (P14618 whole entry, looked up): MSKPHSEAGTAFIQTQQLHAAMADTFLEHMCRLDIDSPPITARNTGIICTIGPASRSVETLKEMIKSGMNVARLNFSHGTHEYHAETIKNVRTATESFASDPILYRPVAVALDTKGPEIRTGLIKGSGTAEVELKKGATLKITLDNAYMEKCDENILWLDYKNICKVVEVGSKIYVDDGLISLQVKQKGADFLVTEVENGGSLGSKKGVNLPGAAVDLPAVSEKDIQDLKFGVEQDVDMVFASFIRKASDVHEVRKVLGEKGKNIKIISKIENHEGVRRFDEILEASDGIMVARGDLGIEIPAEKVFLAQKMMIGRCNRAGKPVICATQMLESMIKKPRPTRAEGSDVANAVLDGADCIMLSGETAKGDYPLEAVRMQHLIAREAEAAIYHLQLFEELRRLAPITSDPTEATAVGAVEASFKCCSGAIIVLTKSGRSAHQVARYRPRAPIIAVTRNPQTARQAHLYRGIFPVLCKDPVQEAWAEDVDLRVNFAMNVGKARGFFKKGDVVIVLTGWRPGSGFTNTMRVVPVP
Chain of Pyruvate kinase (Leishmania mexicana) (Q27686 2-499 E452W): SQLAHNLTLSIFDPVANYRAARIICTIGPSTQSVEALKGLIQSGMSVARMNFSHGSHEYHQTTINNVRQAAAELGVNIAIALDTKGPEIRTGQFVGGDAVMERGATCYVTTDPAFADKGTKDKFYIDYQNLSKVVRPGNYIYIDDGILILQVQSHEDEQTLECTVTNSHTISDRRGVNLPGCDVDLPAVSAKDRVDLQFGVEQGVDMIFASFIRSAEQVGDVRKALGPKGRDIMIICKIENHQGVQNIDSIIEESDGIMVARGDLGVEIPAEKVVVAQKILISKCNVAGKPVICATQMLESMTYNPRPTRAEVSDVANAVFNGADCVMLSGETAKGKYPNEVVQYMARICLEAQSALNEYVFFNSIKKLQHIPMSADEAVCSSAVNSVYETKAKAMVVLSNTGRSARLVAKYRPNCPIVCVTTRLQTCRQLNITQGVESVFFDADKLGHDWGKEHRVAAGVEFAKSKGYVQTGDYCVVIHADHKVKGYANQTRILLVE
Chain of 3',5'-cyclic-AMP phosphodiesterase 4B (Homo sapiens) (Q07343 whole entry, looked up): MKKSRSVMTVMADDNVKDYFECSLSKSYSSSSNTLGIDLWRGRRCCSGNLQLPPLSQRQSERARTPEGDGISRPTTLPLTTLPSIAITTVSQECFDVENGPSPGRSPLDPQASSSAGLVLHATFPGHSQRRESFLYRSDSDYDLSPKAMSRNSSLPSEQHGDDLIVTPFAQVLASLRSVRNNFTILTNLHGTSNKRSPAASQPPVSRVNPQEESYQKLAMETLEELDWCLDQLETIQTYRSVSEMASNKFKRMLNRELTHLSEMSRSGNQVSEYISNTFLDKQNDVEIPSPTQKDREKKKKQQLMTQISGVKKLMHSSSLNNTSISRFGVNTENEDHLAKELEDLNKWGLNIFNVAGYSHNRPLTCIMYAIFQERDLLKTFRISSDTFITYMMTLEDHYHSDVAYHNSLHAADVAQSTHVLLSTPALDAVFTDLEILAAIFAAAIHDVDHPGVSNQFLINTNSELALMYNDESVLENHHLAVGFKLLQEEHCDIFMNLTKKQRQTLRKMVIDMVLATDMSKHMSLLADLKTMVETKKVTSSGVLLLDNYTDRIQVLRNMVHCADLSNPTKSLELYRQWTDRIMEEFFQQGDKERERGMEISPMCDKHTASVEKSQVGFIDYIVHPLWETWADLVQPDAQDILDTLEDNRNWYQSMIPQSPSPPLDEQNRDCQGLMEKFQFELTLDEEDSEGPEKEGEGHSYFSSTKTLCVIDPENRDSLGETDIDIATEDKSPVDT
Chain of Muscarinic acetylcholine receptor M1 (Rattus norvegicus) (P08482 whole entry, looked up): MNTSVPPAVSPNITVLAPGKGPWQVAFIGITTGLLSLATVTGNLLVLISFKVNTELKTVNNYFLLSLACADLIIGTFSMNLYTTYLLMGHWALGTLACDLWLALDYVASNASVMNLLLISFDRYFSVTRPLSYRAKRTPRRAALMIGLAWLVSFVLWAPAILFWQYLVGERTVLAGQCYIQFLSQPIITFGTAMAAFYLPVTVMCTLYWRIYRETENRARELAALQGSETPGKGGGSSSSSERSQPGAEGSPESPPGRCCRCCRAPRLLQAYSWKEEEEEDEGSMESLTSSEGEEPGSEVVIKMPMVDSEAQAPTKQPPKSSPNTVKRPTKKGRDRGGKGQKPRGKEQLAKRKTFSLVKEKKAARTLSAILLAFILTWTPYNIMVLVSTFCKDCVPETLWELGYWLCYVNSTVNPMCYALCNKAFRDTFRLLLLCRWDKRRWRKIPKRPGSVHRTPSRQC

CCN(CC)CCN=Cc1c(O)n(CCc2ccccc2)c(=O)[nH]c1=O
inactive: activity change, negative = inhibition [1] -7.05% | activity change, negative = inhibition [2] -1.81% | outcome [3] | Potency [4] > 20.6 µM

CCCN(CC#CCO)CCC
inactive: activity change, negative = inhibition [1] -3.1% | activity change, negative = inhibition [2] 3.75% | outcome [3] | Potency [4] > 20.6 µM

O=c1[nH]c(O)c(C=NC2CCN(Cc3ccccc3)CC2)c(=O)[nH]1
inactive: activity change, negative = inhibition [1] 5.09% | activity change, negative = inhibition [2] -19.6% | outcome [3] | Potency [4] > 20.6 µM

Cc1ccc(-n2c(O)c(C=NCCN3CCOCC3)c(=O)[nH]c2=O)cc1
inactive: activity change, negative = inhibition [1] 6.04% | activity change, negative = inhibition [2] 13.7% | outcome [3] | Potency [4] > 20.6 µM

C/C(Cl)=C/CC1(CN2CCCC2=O)C(=O)NC(=O)NC1=O
inactive: activity change, negative = inhibition [1] -3.48% | activity change, negative = inhibition [2] 1.12% | outcome [3] | Potency [4] > 20.6 µM | activation [5] 3.38%

CCOc1ccc(-n2c(O)c(C=NCCN3CCNCC3)c(=O)[nH]c2=O)cc1
inactive: activity change, negative = inhibition [1] 9.57% | activity change, negative = inhibition [2] 0.77% | Potency [4] > 20.6 µM

CC(C)(O)[C@H]1[C@H]2OC(=O)[C@@H]1[C@]1(O)C[C@H]3O[C@]34C(=O)O[C@H]2[C@]14C (tested in a mixture with another compound)
inactive: activity change, negative = inhibition [1] 5.02% [at 38 µM] | activity change, negative = inhibition [2] -0.245% [at 38 µM] | outcome [3] | Potency [4] > 46 µM | Potency [6] > 46 µM | Potency [7] | Potency [8] | Potency [9] | outcome [10] | outcome [11] | outcome [12] | outcome [13]

CC1(C)CC(n2[nH]c(=O)c3c2NC(=O)CSC3c2ccccc2)CCO1 (stereo not drawn)
inactive: activity change, negative = inhibition [1] 0.712% | activity change, negative = inhibition [2] -1.52% | outcome [3] | Potency [4] > 20.6 µM | activation [5] 18.8%

CN1C[C@@H](CNC(=O)OCc2ccccc2)C[C@H]2c3cccc4c3c(cn4C)C[C@@H]21
inactive: activity change, negative = inhibition [1] 29.6% [at 38 µM] | activity change, negative = inhibition [2] 0.446% [at 38 µM] | outcome [3] | Potency [4] > 46 µM | Potency [6] > 46 µM | outcome [14]

COC(=O)C(c1ccccc1)N1CCCCCC1 (stereo not drawn)
inactive: activity change, negative = inhibition [1] 17.9% | activity change, negative = inhibition [2] -19.7% | outcome [3] | Potency [4] > 20.6 µM

CC(C)OC(=O)c1c(N)n(Cc2ccco2)c2nc3ccccc3nc12
inactive: activity change, negative = inhibition [1] -15.7% | activity change, negative = inhibition [2] 17.6% | outcome [3] | Potency [4] > 20.6 µM

O=C1NC(=O)C(C/C=C/c2ccccc2)C(=O)N1
inactive: activity change, negative = inhibition [1] 9.27% | activity change, negative = inhibition [2] -11.1% | outcome [3] | Potency [4] > 20.6 µM

CCN(CC)CCCC(C)N=C(c1ccccc1)c1c(O)n(C)c(=O)n(C)c1=O (stereo not drawn)
inactive: activity change, negative = inhibition [1] -17.7% | activity change, negative = inhibition [2] -29.5% | outcome [3] | Potency [4] > 20.6 µM

CCCCCCn1c(O)c(C(C)=NC)c(=O)[nH]c1=O
inactive: activity change, negative = inhibition [1] -9.96% | activity change, negative = inhibition [2] 21.1% | outcome [3] | Potency [4] > 20.6 µM

C=CCN1CC[C@]23c4c5ccc(O)c4O[C@@H]2C(=O)CC[C@@]3(O)[C@H]1C5
inactive: activity change, negative = inhibition [1] 3.28% [at 38 µM] | activity change, negative = inhibition [2] -0.768% [at 38 µM] | outcome [3] | outcome [15] | Potency [7] | outcome [16] | Potency [9] | outcome [10] | outcome [11] | outcome [12] | outcome [13]

From PubChem BioAssay (NCATS)
